Test results taken from PubChem BioAssay AID651820 (National Center for Advancing Translational Sciences (NCATS), 2012).
About 12,000 (3.5%) of roughly 340,000 compounds were called active. Entries that show only a call come without a potency. Roughly 18% stayed inconclusive and do not appear here. The call rests on the fitted dose curve; in most records, active means well fitted inhibition curve with a large enough effect; inconclusive means small, poorly fitted or top-dose-only effect, or another doubt; inactive means no such curve, though single readings can be large or run the other way. The sample as a whole holds a higher share of actives than the screen did.

Test: qHTS Assay for Inhibitors of Hepatitis C Virus (HCV)
Conditions: Huh7.5.1 HCVcc-Cre infection, luciferase reporter, 44 h; series mostly up to 41.8 µM
Procedure, shortened: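 1,000 cells/well; 4 h culture; + compound; + HCVcc-Cre (~0.5 moi); 44 h; luciferase substrate, RT 15 min; read 15 sec.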
Potency means the concentration at half of the fitted maximal effect.

| Compound | Potency |
| --- | --- |
| CCOC(=O)N1CCN(CC(=O)c2c(C)[nH]c3ccccc23)CC1 | inactive |
| Cc1cccc(C=CC(=O)c2ccc(Cl)cc2)c1 | inactive |
| O=C1COc2ccc(C(=O)COC(=O)c3ccccc3Cl)cc2N1 | inactive |
| c1ccc(-c2oc3ncnc(N4CCOCC4)c3c2-c2ccccc2)cc1 | inactive |
| COc1cc(C(=O)N2CCN(S(=O)(=O)c3ccc(C(C)C)cc3)CC2)ccc1OCC(=O)N1CCOCC1 | inactive |
| CC(OC(=O)c1cc2ccccc2[nH]1)C(=O)N(C)c1ccccc1 (stereo not given) | inactive |
| Clc1ccc(CSc2nnc(/C=C/c3ccccc3)o2)c(Cl)c1 | inactive |
| CCn1c(SCC(=O)Nc2ccc(Br)cc2)nc2sc3c(c2c1=O)CCN(C)C3 | 4.47 µM (active) |
| CC(C)(C)NCCCOc1ccc(Cl)cc1C(C)(C)C | 5.01 µM (active) |
| Cc1cc2nc3n(c2cc1C)CC1CC(C(=O)NCCC(C)C)N(C)C31 (stereo not given) | inactive |
| CC(C)Oc1ccc(C(=O)NCC(=O)Nc2ccc3c(c2)CCC3)cc1 | inactive |
| O=C(N/N=C/c1ccc([N+](=O)[O-])o1)c1cn(-c2ccccc2)nc1-c1ccc(F)cc1 | inactive |
| CCN(CC(=O)Nc1ccccc1C(F)(F)F)C(=O)C1CCN(C(=O)Nc2ccccc2)CC1 | inactive |
| CN(C)C(=O)Oc1ccc2c(c1)O/C(=C\c1ccccc1)C2=O | inactive |
| COc1ccc2nc(N3C(=O)C(O)=C(C(=O)c4ccco4)C3c3ccco3)sc2c1 (stereo not given) | inactive |
| COc1ccc(-c2nc(CCNC(=O)c3ccc(Br)o3)cs2)cc1 | 10 µM (active) |
| Clc1ccc(C2=CSC3=Nc4cccc5cccc(c45)N23)cc1 | 5.01 µM (active) |
| O=C(CSc1nnc(CN2CCCC2)n1-c1ccc(F)cc1)c1ccc2c(c1)OCO2 | inactive |
| CCN1C(=O)[C@H]2[C@@H](c3ccc(C)cc3)N3C(=O)N(c4cccc(Br)c4)C(=O)[C@@]3(CC)[C@H]2C1=O | inactive |
| CC1(C)O[C@@H]2[C@H](O1)[C@@H](COS(=O)(=O)O)O[C@H]2n1cnc2c(=O)[nH]cnc21 | inactive |
| C=CCn1c(=O)n(C)c2c(=O)n(C)c(=O)n(C)c21 | inactive |
| COc1ccc(C(=O)C(C)OC(=O)c2cccc(S(=O)(=O)Nc3c(C)n(C)n(-c4ccccc4)c3=O)c2)cc1 (stereo not given) | inactive |
| COc1cnc(-c2ccccn2)nc1Oc1ccc(C(C)(C)C)cc1 | 10 µM (active) |
| COc1ccc(-c2cc(C(=O)N/N=C/c3cccnc3)c3ccccc3n2)c(OC)c1 | inactive |
| C=C(C)COc1ccc(-c2nc(N)ncc2-c2ccccc2OC)c(O)c1 | 10 µM (active) |

| Compound | Potency |
| --- | --- |
| CC1CCCCC1NC(=O)NC(=O)COC(=O)C1=NN(c2ccccc2)C(=O)CC1 (stereo not given) | inactive |
| NC(CSC1(c2ccccc2)c2ccccc2-c2ccccc21)C(=O)O (stereo not given) | inactive |
| O=C(Nc1cccc2c1CCCC2)c1ccc(F)cc1 | inactive |
| Cc1ccc(OCC(O)CN2CCN(CC(O)COc3ccc(C)cc3Cl)CC2)c(Cl)c1 (stereo not given) | 25.1 µM (active) |
| O=C1/C(=C/c2ccc(F)cc2)SC(=S)N1CCCC(=O)N1CCCCC1CCO (stereo not given) | 11.2 µM (active) |
| CC(C)N(Cc1ccccc1)C(=O)COC(=O)c1ccccc1SCC(=O)N1CCCC1 | inactive |
| O=C(NCC1(N2CCCCC2)CCCCC1)c1cccc(S(=O)(=O)Nc2ccccc2Cl)c1 | inactive |
| c1ccc(-c2nc(NCc3ccco3)c3ccccc3n2)cc1 | 10 µM (active) |
| CCC(C)NCCOCCOc1ccc(Br)cc1C (stereo not given) | 11.2 µM (active) |
| COc1ccc(CCNC(=O)C2CCCN(Cc3nc(-c4cccc(Cl)c4)oc3C)C2)cc1OC (stereo not given) | 10 µM (active) |
| CCN(CC)C(=O)CN(c1cccc([N+](=O)[O-])c1)S(=O)(=O)c1ccccc1 | inactive |
| CCCCCCCN=C(C)c1ccccc1O | inactive |
| O=C(CCNS(=O)(=O)c1ccccc1)NCCCc1ccccc1 | inactive |
| O=C(NNC(=S)NCc1ccccc1)c1ccc(OC(F)F)cc1 | inactive |
| Cc1cnc(NC(=O)CSc2c(Cl)cccc2Cl)s1 | inactive |
| CC1CCCN(C(=O)Cn2c(=O)oc3cc(S(=O)(=O)N4CCCCC4C)ccc32)C1 (stereo not given) | inactive |
| COCC(=O)N(C)[C@H]1C[C@H]2c3cc(Oc4ccccc4C)ccc3CCN2C(=O)[C@H]1[C@H](C)O | inactive |
| O=C(NCc1ccncc1)C(=O)NCc1ccco1 | inactive |
| Clc1ccc(N/N=C/c2cccs2)nn1 | inactive |
| CCN(C(=O)COC(=O)CCOc1cccc(C)c1)c1c(N)n(Cc2ccccc2)c(=O)[nH]c1=O | inactive |
| CCCNc1ncnc2sc(C)c(C)c12 | 8.91 µM (active) |
| COc1ccc(N2CCN(C(=O)CCNC(=O)c3ccc(Br)cc3)CC2)cc1 | inactive |
| Cc1ccc(OCCOCCOc2ccc(Br)cc2/C=N\NC(=O)c2ccncc2)cc1 | inactive |
| COc1ccc(S(=O)(=O)NC(C)C(=O)N2CCCCCC2)cc1 (stereo not given) | inactive |
| O=C(COC(=O)c1ccc(F)cc1)Nc1ccc2c(c1)OCO2 | inactive |

| Compound | Potency |
| --- | --- |
| COc1cccc(NC(=O)COC(=O)c2ccc3ccccc3n2)c1 | inactive |
| O=S(=O)(O)c1cc2onnc2c2ccccc12 | inactive |
| C=CCC(NC(=O)Cc1ccccc1)C(=O)NCCC (stereo not given) | inactive |
| Cc1cc(Br)ccc1NC(=O)c1cnc(N2CCN(c3ccccn3)CC2)c2ccccc12 | 2.51 µM (active) |
| CC1CCCCC1NC(=O)Cn1c(=O)cnc2ccccc21 (stereo not given) | inactive |
| O=C(CCC(=O)c1cccs1)Nc1nc2ccccc2s1 | inactive |
| Cc1ccccc1Nc1nnc(C)c(=O)[nH]1 | inactive |
| CSc1ccccc1NC(=O)COC(=O)CCCOc1ccc(C)cc1 | inactive |
| Cc1cnc(NC(=O)c2ccccn2)s1 | 10 µM (active) |
| Cc1cccc(-n2ncc(C#N)c2-n2cccc2)c1 | inactive |
| Cc1cccc(NC(=O)c2cccc(C(F)(F)F)c2)c1 | inactive |
| CCNC(=O)c1c(O)c2cccc3c2n(c1=O)CC3 | inactive |
| O=C(O)COc1ccc(/C=N/O)cc1Br | inactive |
| CCC1CCCCN1CCCNC(=O)c1cc2c(Cl)nc3ccccc3c2s1 (stereo not given) | 8.91 µM (active) |
| COC(=O)C1CC2=C(CC(C)(C)CC2=O)N(c2ccccc2)C1=O (stereo not given) | inactive |
| CC(=O)Nc1ccc(S(=O)(=O)Nc2nc(-c3ccc(C(C)(C)C)cc3)cs2)cc1 | inactive |
| Nc1c(N(Cc2ccco2)C(=O)c2cccc(F)c2)c(=O)[nH]c(=O)n1Cc1ccccc1 | inactive |
| Cc1nnc(N/N=C/c2cccs2)[nH]c1=O | inactive |
| Cc1noc(C)c1C(=O)OC(C)C(=O)Nc1ccc2c(c1)OCO2 (stereo not given) | inactive |
| COc1ccc(CNc2nc3c(c(=O)[nH]c(=O)n3C)n2Cc2ccccc2)cc1 | inactive |
| CN(C(=O)COC(=O)c1cc(-c2ccco2)nc2ccccc12)C1CCS(=O)(=O)C1 (stereo not given) | inactive |
| CCOc1ncccc1C(=O)Nc1ccc(S(=O)(=O)Nc2nc(C)cc(C)n2)cc1 | inactive |
| COc1cc(CNC2CCCC2)c(Br)cc1OCc1ccccc1 | 5.62 µM (active) |
| CC(Nc1nc(N2CCCC2)nc2ccccc12)c1ccccc1 (stereo not given) | 10 µM (active) |
| COc1cccc(CC2(CO)CCCN(Cc3ccc(OC(F)F)cc3)C2)c1 (stereo not given) | inactive |

| Compound | Potency |
| --- | --- |
| COc1cccc(/C=N/Nc2ccc(Cl)nn2)c1 | inactive |
| CNC[C@@H]1Oc2c(NS(C)(=O)=O)cccc2C(=O)N([C@@H](C)CO)C[C@H]1C | inactive |
| CC(C)COc1ccc(C(=O)OCC(=O)NCCC2=CCCCC2)cc1 | inactive |
| Cc1ccc(Nc2c(O)nc[nH]c2=O)cc1C | inactive |
| Cc1cc(=O)oc2ccc(OCC(=O)O)cc12 | inactive |
| COc1cccc(CC(=O)Nc2ccc(-c3csc(C)n3)cc2)c1 | inactive |
| C/[N+]([O-])=C\c1ccc([N+](=O)[O-])o1 | inactive |
| O=C(COC(=O)c1ccc2ncsc2c1)Nc1ccc(Cl)cc1 | inactive |
| CCOC(=O)c1c(-c2ccccc2)oc2ccc(OC(=O)N(C)C)cc12 | 10 µM (active) |
| Oc1[nH]c2ccccc2c1N=Nc1c(F)c(F)c(F)c(F)c1F | inactive |
| CN(C)CCOc1ccc(Cl)cc1C(C)(C)C | inactive |
| S=c1nc2ccccc2c2nc(-c3cccnc3)[nH]n12 | inactive |
| Cc1ccc(S(=O)(=O)N2CCC(C(=O)OCC(=O)N(C)c3ccccc3)CC2)cc1C | inactive |
| C=CC[C@@H](CC(=O)N[C@@H](CO)Cc1ccccc1)C(=O)N[C@H](COC(=O)[C@H](CC=C)CC(=O)OC(C)(C)C)Cc1ccccc1 | inactive |
| CC(C)(CNC(=O)Cc1ccc(Cl)cc1Cl)N1CCOCC1 | inactive |
| CCc1ccccc1NC(=O)NCCN1CCCCC1 | inactive |
| CCOC(=O)C1CCCN(C(=O)c2ccc(C)c(S(=O)(=O)N3CCCCC3)c2)C1 (stereo not given) | inactive |
| CC(C)NC(=S)N1CCN(C(c2ccccc2)c2ccccc2)CC1 | inactive |
| CCOc1ccc(NC(=O)NNC(=O)c2ccc(Cl)cc2Cl)cc1 | inactive |
| CCOC(=O)c1nc(Nc2ccc(C(=O)OC)cc2)c2ccccc2n1 | inactive |
| CCc1ccc(C(CNc2nc(C(F)(F)F)nc3ccccc23)N(C)C)cc1 (stereo not given) | inactive |
| CC(=O)c1cc(CN2CCC(n3nccc3NC(=O)c3ccccc3Cl)CC2)cs1 | inactive |
| O=C1c2ccccc2C(=O)c2c1cccc2N1CCN(C/C=C/c2ccccc2)CC1 | 11.2 µM (active) |
| Cc1ccc(/C=C/C(=O)OCC(=O)NCc2ccc(Cl)cc2)o1 | inactive |
| CCOc1cccc(C(=O)Nc2nnc(-c3cccs3)s2)c1 | inactive |
